Measured values from PubChem BioAssay AID624300 (Southern Research Specialized Biocontainment Screening …, 2012).
Hit rate of the full screen: of about 2,400 compounds, about 360 (15%) were called active. The list is a sample of the results. Potency and affinity values are given separately. Values without a mark were called inactive.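 Rule for the calls: active = viability falls under 70% at one or more tested concentrations, taken as toxicity; inactive = viability stays over 70% at every dose.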

experiment: HeLa cell cytotoxicity, dose response, cytotoxicity control for MgcRacGAP inhibitor project (AID 624300); conditions: CellTiter-Glo luminescence, 24 h; series mostly up to 100 µM; viability: at the top concentration;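 note: 100% = median of untreated control wells on the same plate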

SMILES | viability [%]
Cc1ccc(S(=O)(=O)Oc2ccc(/C=C3/C(=N)N4C(=NC3=O)SN=C4S(C)(=O)=O)cc2)cc1 | 106
COc1cc2nc(=S)n(CCCN3CCOCC3)c(N)c2cc1OC | 98.3
COc1cccc(CNc2ccc3c(c2)ncn3C)c1OC | 96.4
Oc1ccc(NCc2ccccc2OCc2ccccc2F)cc1 | 108
CC(Oc1ccc(Cl)cc1Cl)C(=O)Nc1ccc(O)cc1 (configuration not stated) | 113
COc1cccc(CNc2ccc(N3CCCCC3)cc2)c1OC | 91.9
O=C(c1c(Cl)cccc1Cl)N1CCN(c2cccc3[nH]ccc23)CC1 | 85.3
COc1ccc(N2CCC(CNC(=S)Nc3cccc(C)c3)C2)cc1 (configuration not stated) | 81.7
Cc1nc2ccccc2n2c(O)c(CC(=O)O)cc12 | 101
Clc1cc(Cl)c(OCCCCn2cncn2)c(Cl)c1 | 93.2
COc1cc(/C=N\N=C2/SC(CC(=O)O)C(=O)N2c2ccc(O)cc2)ccc1O (configuration not stated) | 108
CCN(CC)S(=O)(=O)c1ccc(C)c(NC(=O)CN2CCN(Cc3ccccc3)CC2)c1 | 95.8
CCN(CC)c1ccc(S(=O)(=O)N2CCOCC2)cc1NC(=O)COC(=O)/C=C/c1ccc(O)c(OC)c1 | 91
CCn1cnc2cc(NCc3ccc(OC)cc3)ccc21 | 98.5
COc1ccc2c(c1)-c1nc(/N=C/c3ccccc3O)sc1CC2 | 111
Cn1cccc1/C=N/N1CCN(c2ccccc2)CC1 | 104
COc1cc(/C=N/Nc2cccc3cccnc23)cc(OC)c1O | 95.5
COc1cc(/C=N/NC(=O)c2nc(C)cc(C)n2)ccc1O | 105
Cc1cc(=O)[nH]c(N/N=C/c2ccc(O)c(O)c2)n1 | 101
Cc1cc(C)n(CCC(=O)N/N=C/c2ccc(O)cc2)n1 | 96.2
COc1cc(/C=C/C(=O)OCC(=O)N2CCCc3ccccc32)ccc1O | 97.4
COc1cc(/C=C/C(=O)OCC(=O)NC(=O)NC(C)(C)C)ccc1O | 88.8
COc1cc(/C=C/C(=O)OCC(=O)NC2CCS(=O)(=O)C2)ccc1O (configuration not stated) | 109
COc1ccc(N2CCN(C(c3cccs3)C(C)NC(=O)c3ccco3)CC2)cc1 (configuration not stated) | 94.4
O=C1NN(c2ccc(Br)cc2)C(=O)/C1=C\c1ccc(O)cc1O | 87.2
O=C1NN(c2ccccc2)C(=O)C1=Cc1ccccc1O | 104

SMILES | viability [%]
C(=N\N1CCOCC1)/c1nc(-c2ccccc2)n2ccccc12 | 101
COc1cc(OC)cc(C(=O)N2CCN(Cc3ccccc3Br)CC2)c1 | 86.6
COc1cc(/C=N/NC(=O)CCN2CCCCC2)ccc1O | 101
COc1ccc2c(/C=N/Nc3ccc(C(=O)O)cc3)c[nH]c2c1 | 102
COc1cc(/C=N/Nc2ccccn2)cc(OC)c1O | 91.8
COc1ccc2c(c1)-c1nc(/N=C/c3cccc(OC)c3O)sc1CC2 | 112
COc1ccc2nc(C)cc(SCC(=O)N/N=C/c3ccc(O)c(O)c3)c2c1 | 97.9
CN1CCCCCC1=Nc1ccccc1C#N | 92.2
CCn1c(C)nc2cc(C(=O)N/N=C/c3cccc(O)c3O)ccc21 | 108
O=c1/c(=C/c2ccc(O)cc2)sc2n1CCCN=2 | 102
Cc1c(N=Nc2ccc(O)cc2)c(=O)n(-c2ccccc2)n1C | 103
Oc1ccc(Nc2ccnc3cc(Cl)ccc23)cc1 | 95.1
NC(=S)NNc1ccnc2cc(Cl)ccc12 | 88
Cc1ccc(NCc2ccco2)cc1C | 105
COc1cc(/C=N/NC(=O)CCC(=O)Nc2ccc(F)cc2)ccc1O | 103
CN(C)c1ccc(N/C=C/C(=O)C(C)(C)C)cc1 | 96.1
COc1cc(/C=N/N=C(\N)c2nonc2N)ccc1O | 91.8
CNc1nnc(-c2ccc(N(C)C)cc2)s1 | 106
CCN(CC)c1ccc(N=Cc2c(C)[nH]c3ccccc23)cc1 | 87.1
COCCNCC(=O)Nc1ccc(C)c(S(=O)(=O)N2CCCCC2)c1 | 101
CCN(CC)c1ccc(/C=N\NC(N)=O)cc1 | 90.5
COc1cc(/C=N/NC(=O)c2ccoc2C)ccc1O | 84.7
COc1cc(OC)c(Cl)cc1N | 103
CCc1cc(/C(Cc2ccccn2)=N\O)c(O)cc1O | 89.5
CCc1cc(/C(Cc2csc(C)n2)=N/O)c(O)cc1O | 95.9
COc1ccc(C)cc1NCc1cccc(OC)c1OC | 99.1

SMILES | viability [%]
Cn1cccc1/C=N/N1CCN(c2ccccn2)CC1 | 99.6
Cc1ccc(C(C)C)c(OCCCCN2CCNCC2)c1 | 89.7
Cc1ccc(C(C)(C)C)cc1S(=O)(=O)N1CCC(C(=O)N2CCN(c3ccc(O)cc3)CC2)CC1 | 82.4
N#C/C(=C/c1ccc(N2CCCCCC2)o1)c1ccc(Cl)cc1 | 81.8
Cc1ccc(/C(C#N)=C\c2ccc(N3CCOCC3)o2)cc1 | 95.3
Nc1sc(-c2ccccc2)c(Cc2ccccc2)c1C(=O)O | 87.5
COc1ccc2c(c1)c(C(=O)N/N=C/c1ccc(O)c(O)c1)c(C)n2C | 94.3
COc1cccc(OCC(O)CN2CCN(C)CC2)c1 (configuration not stated) | 102
CCN1CCN(CC(O)COC(c2ccccc2)c2ccccc2C)CC1 (configuration not stated) | 104
O=[N+]([O-])c1ccc(Sc2cccc3cccnc23)c([N+](=O)[O-])c1 | 101
O=[N+]([O-])c1cccc(CN2CCN(Cc3ccco3)CC2)c1 | 101
CCc1cc(-c2[nH]ncc2-c2nc3ccccc3n2C)c(O)cc1O | 91
CCOc1cc(/C=N/Nc2nc(=O)[nH]nc2C)ccc1O | 91.2
COc1cc(/C=N/Nc2ccc(C(F)(F)F)cn2)ccc1O | 89.1
COc1ccc(CN2CCN(C(=O)CC(C)C)CC2)cc1OC | 102
Cc1nnc2ccc(Oc3ccc(-c4ccccc4)cc3)nn12 | 95.5
Nc1cc2c(cc1N)-c1ccccc1C2 | 94.9
CCOC(=O)Nc1ccc2c(c1)Nc1ccccc1S2 | 96.4
CC(=O)c1ccc2c(c1)Nc1ccccc1S2 | 94.2
O=C(Sc1n[nH]c(=O)[nH]c1=O)c1ccccc1 | 101
CCN(CC)c1ccc(/C=N/N2CCN(Cc3ccccc3)CC2)cc1 | 90.3
O=C(Nc1ccc(N2CCCCCC2)cc1)c1ccc[nH]1 | 89.3
CC(C)(C)N1C(=O)c2ccc(C(=O)Nc3ccc(O)cc3)cc2C1=O | 99.5
Oc1ccc(/C=C/c2ccc3ccccc3n2)cc1 | 87.7
O=C(O)c1ccc2nc(-c3ccco3)c(-c3ccco3)nc2c1 | 95
